Records with an inconclusive call do not appear. Calls of active or inactive are those of the source. Unless noted, calls come from the whole dose curve; as a rule, active = well fitted curve in the direction sought with a large enough effect; inconclusive = small, poorly fitted or top-dose-only effect, or another doubt; inactive = no such curve, though single readings can be large; an effect the other way counts as inactive or inconclusive.

The text below walks through data of PubChem BioAssay (NCATS).

Assay [1] in a line: qHTS for compounds that reverse cellular toxicity of Amyloid beta (A-beta) peptide in yeast: LOPAC Validation Assay (AID 720559).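 Note: plate controls were DMSO for no effect and equimolar ferric chloride plus clioquinol rescue for full effect.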 The essentials:
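Rescue of A-beta toxicity was scored as yeast growth by 600 nm absorbance after 48 hr at 30 C with compound. Normalization used DMSO (negative) and equimolar ferric chloride plus clioquinol (positive).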
(In general: qHTS replaces the single test concentration by a dilution series.)

Assay [2] is described as follows: qHTS for Activators of Parkin Expression: LOPAC Validation Assay (NLuc Reporter) (AID 720572;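 note: 0% = DMSO and 100% = positive control compound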). An outline of the steps:
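Neuronal line stably carrying a FLuc/NLuc coincidence reporter under the Parkin promoter, seeded 24 h, then dosed in 7-point series for 24 h at 37 C. NLuc luminescence read after FLuc; normalized to DMSO and positive control (100%).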

The nature of assay [3]: qHTS for Activators of Parkin Expression: LOPAC Validation Assay (FLuc Reporter) (AID 720573;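 note: 0% = DMSO and 100% = positive control compounds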). An outline of the steps:
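FLuc signal from Parkin-promoter coincidence reporter neuronal cells, normalized to DMSO and positive control (100%). Cells (1,500/well) pre-incubated 24 h, then exposed to LOPAC compounds in 7-point dose response for 24 h at 37 C, 5% CO2.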

The target of assay [4] is T1, Hexokinase-4 (Homo sapiens) + Glucokinase regulatory protein (Homo sapiens) (UniProt P35557+Q14397). Nature of the assay: qHTS assay for inhibitors of recombinant human GCK-GKRP interaction: Diaphorase-coupled assay (AID 743205). An outline of the steps:
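A kinetic fluorescence read (Ex 525/Em 590 nm, every minute for 30 minutes) tracked resorufin from a G6PDH-diaphorase coupled GCK reaction. It contained 10 nM GST-GCK, 10 nM FLAG-GKRP, 5 mM glucose, 0.4 mM ATP in Hepes pH 7.6. Normalized to with/without-enzyme DMSO controls.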

Assay [5] deals with T1, Hexokinase-4 (Homo sapiens) + Glucokinase regulatory protein (Homo sapiens). Nature of the assay: qHTS assay for inhibitors of recombinant human GCK-GKRP interaction: ADP-Glo assay (AID 743206).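 Note: plate controls were DMSO plus enzyme for no effect and no enzyme for full effect.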 An outline of the steps:
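GST-GCK and FLAG-GKRP (15 nM each in the dispensed mix, with 2 uM S6P) react with 0.4 mM ATP and 5 mM glucose (final) in Hepes pH 7.6 for 60 min at room temperature. ADP is measured by ADP-Glo luminescence.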

Assay [6] addresses Arylsulfatase A (Homo sapiens) (UniProt P15289). Nature of the assay: qHTS screen for enhancers of Arylsulfatase A (ASA1): LOPAC Validation Assay (AID 720538). An outline of the steps:
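Enhancer assay in patient-derived MLD fibroblasts carrying ASA-I179S: 48 h compound exposure at 37 C, then 14 h room-temperature pNCS turnover (0.5 mM final) in lysis buffer. Read by fluorescence at 525/598 nm after NaOH stop.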

The target in assay [7] is T1, Hexokinase-4 (Homo sapiens) + Glucokinase regulatory protein (Homo sapiens). Nature of the assay: qHTS assay for inhibitors of recombinant human GCK-GKRP interaction: HTRF assay (AID 743207).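 Note: 0% = DMSO with GCK present and -100% = DMSO wells lacking GCK.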 The essentials: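 After 60 min equilibration at room temperature with anti-FLAG XL665 and anti-GST antibodies, FRET ratio (665/615 nm, excitation 320 nm) was read. Proteins: GST-GCK and FLAG-GKRP, each 5 nM, plus 2 uM S6P, pH 7.1 buffer; GCK-free wells define minimum signal.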

Assay [8] is described as follows: qHTS Assay for Identifying Gametocytocidal Compounds (AID 743244).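 For max response: % is set by controls: 0 for no effect and ±100 for the full control effect; actives lower the fluorescent signal which means gametocytes are killed.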 Note: potency is the fitted concentration of half-maximal effect. The settings on record: P. falciparum 3D7 stage III-V gametocytes, alamarBlue, 72 h; max response: stronger effect = lower value. The essentials: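 Compounds are pinned into medium, gametocytes (stage III–V, 3D7, 20,000 cells/well) added, and plates held 72 h at 37 °C in 5% CO2. AlamarBlue follows for 24 h before fluorescence reading.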

A short description of assay [9]: qHTS profiling of the MIPE4 collection as inhibitors of Plasmodium falciparum (3D7) proliferation (AID 743344; call rule not given here;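 note: scaled between DMSO vehicle wells and 0.29 µM artemisinin as full inhibition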). The settings on record: P. falciparum 3D7 in erythrocytes, SYBR Green DNA fluorescence, 72 h; at 28.5 µM (top of the series). The essentials:
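Erythrocytes infected with P. falciparum (0.3% parasitemia, 2.5% hematocrit) incubated with compounds 72 h at 37 C, 5% CO2. Lysis with saponin/Triton buffer containing SYBR Green I, overnight at room temperature in the dark; DNA fluorescence (485/535 nm) normalised to 0.29 uM artemisinin and DMSO.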

Assay [10] can be described thus: qHTS assay for small molecule agonists of the antioxidant response element (ARE) signaling pathway measured by Nrf2-dependant transcriptional activity (AID 720636; active = well fitted curve in the direction sought with a large enough effect in the repeat runs; an effect the other way counts as inactive or inconclusive; note: % of control where 0% means no effect). An outline of the steps: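 ARE-luc HepG2 cells carrying an Nrf2-responsive luciferase reporter, in medium with 1% dialyzed FBS, exposed to compound for 16 hr at 37 C, 5% CO2. Luminescence read 30 min after ONE-Glo addition.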

The nature of assay [11]: qHTS assay for small molecule agonists of the antioxidant response element (ARE) signaling pathway measured by Nrf2-dependant transcriptional activity - cell viability counter screen (AID 720653; active = well fitted curve in the direction sought with a large enough effect in the repeat runs; an effect the other way counts as inactive or inconclusive; note: % is set by controls: 0 for no effect and ±100 for the full control effect). The settings on record: ARE-bla HepG2 viability, CellTiter-Glo ATP luminescence, 16 h; stronger effect = lower value. The essentials: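 ARE-bla HepG2 cells (2,000/well) rested 5 hrs at 37C/5% CO2, then exposed to compounds in DMSO for 16 hrs. Viability was read in the same wells as intracellular ATP by luminescence, 30 min at room temperature after reagent addition.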

Assay [12] is described as follows: qHTS assay for cell viability of HEK293 cells (AID 743288). Note: potency is the fitted concentration of half-maximal effect; nearly all actives have a fitted effect of over 50% in size. The note with it: ATP luminescence (CellTiter-Glo), 18 h; max response: stronger effect = lower value. The essentials: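 Total intracellular ATP, measured with a luciferase-coupled reagent, indicates the number of viable HEK293 cells. Exposure to test chemicals lasts 18 h at 37 C in 1,536-well format at 2,000 cells/well.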

Assay [13] is described as follows: qHTS assay for cell viability of the p53RE-bla HCT-116 cell line (AID 743292). Note: potency is the fitted concentration of half-maximal effect; nearly all actives have a fitted effect of over 55% in size. An outline of the steps:
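CellSensor p53RE-bla HCT-116 cells (4,000/well) pre-incubated 5 h at 37 C, then exposed to compounds in DMSO for 16 h at 37 C. Viability read as ATP content by CellTiter-Glo luminescence after 30 min at room temperature.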

Arylsulfatase A (Homo sapiens), sequence (P15289 whole entry, looked up): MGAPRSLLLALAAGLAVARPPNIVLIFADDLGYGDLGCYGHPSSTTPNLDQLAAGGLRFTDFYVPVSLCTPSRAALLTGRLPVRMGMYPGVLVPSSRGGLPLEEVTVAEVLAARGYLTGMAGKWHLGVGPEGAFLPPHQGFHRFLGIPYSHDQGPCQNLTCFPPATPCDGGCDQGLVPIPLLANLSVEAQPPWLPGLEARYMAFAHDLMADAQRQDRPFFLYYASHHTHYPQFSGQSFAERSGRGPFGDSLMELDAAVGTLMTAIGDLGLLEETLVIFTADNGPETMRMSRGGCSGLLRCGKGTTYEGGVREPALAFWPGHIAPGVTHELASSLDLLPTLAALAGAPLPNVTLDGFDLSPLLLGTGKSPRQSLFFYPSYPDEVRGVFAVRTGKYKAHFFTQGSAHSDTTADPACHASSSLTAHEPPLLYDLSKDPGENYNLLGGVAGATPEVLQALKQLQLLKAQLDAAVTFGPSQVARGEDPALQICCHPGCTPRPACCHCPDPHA
T1 sequence (P35557 whole entry, looked up): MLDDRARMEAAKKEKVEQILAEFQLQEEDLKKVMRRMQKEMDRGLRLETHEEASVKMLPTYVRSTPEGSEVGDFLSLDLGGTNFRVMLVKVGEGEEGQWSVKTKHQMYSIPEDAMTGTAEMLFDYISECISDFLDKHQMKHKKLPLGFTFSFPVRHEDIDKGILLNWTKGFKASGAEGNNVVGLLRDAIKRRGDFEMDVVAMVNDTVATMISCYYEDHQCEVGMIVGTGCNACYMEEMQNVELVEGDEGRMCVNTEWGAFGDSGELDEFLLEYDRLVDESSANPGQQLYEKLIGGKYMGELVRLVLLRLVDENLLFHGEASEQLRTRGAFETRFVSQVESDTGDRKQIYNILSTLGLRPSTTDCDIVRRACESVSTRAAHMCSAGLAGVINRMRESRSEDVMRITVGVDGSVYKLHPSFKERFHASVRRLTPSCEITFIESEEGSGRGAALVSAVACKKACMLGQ
T1 sequence (Q14397 whole entry, looked up): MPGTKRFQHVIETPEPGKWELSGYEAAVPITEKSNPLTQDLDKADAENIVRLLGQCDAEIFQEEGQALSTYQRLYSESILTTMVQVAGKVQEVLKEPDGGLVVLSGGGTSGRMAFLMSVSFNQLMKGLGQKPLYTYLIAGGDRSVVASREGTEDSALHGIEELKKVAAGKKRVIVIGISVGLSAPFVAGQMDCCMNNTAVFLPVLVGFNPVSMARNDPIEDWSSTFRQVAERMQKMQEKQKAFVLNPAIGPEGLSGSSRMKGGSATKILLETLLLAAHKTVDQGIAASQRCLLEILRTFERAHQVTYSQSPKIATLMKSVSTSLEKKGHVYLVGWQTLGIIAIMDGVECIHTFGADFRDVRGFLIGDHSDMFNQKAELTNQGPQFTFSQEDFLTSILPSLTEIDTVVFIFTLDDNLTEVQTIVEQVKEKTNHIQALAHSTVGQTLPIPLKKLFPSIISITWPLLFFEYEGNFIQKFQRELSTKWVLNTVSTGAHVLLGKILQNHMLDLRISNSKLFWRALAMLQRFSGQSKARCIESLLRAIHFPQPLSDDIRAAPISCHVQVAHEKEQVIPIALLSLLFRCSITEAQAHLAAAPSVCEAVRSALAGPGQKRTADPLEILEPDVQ

On to `O=C1NC(=O)c2cc(Nc3ccccc3)c(Nc3ccccc3)cc21`, for which, in [1], the result was inactive. For the same molecule, the Potency result in [2], in assay [3], in assay [4] and in assay [5] was “inactive” in each case.
Turning to `CCC1(O)CC2CN(CCc3c([nH]c4ccccc34)[C@@](C(=O)OC)(c3cc4c(cc3OC)N(C=O)C3[C@]45CCN4CC=C[C@@](CC)([C@@H](OC(C)=O)[C@]3(O)C(=O)OC)[C@H]45)C2)C1` (stereo partly drawn), the Potency result in assay [6], in assay [3], in assay [4], in [5] and in assay [7] was “inactive” in each case.
Regarding `Cn1cc(C(=O)OCC2CCN(CCNS(C)(=O)=O)CC2)c2ccccc21`, the Potency result in [6], in assay [2], in assay [3], in assay [4] and in assay [5] was “inactive” throughout. In addition, the max response in [8] is 28.9% (inactive).
With `CC(=O)N[C@@H](Cc1c[nH]c2ccccc12)C(=O)OCc1cc(C(F)(F)F)cc(C(F)(F)F)c1`, the Potency entry in [6], in assay [3], in assay [4], in assay [5] and in assay [7] was “inactive” each time. In addition, the max response in [8] was 12% (inactive).
On to `CCCCCCCCCCC/C=C\C(C)(C)/C=C\CCCC(=O)O`, for which the Potency entry in assay [6], in [3], in assay [4], in assay [5] and in [7] was “inactive” in each case. In assay [8], the max response is 11.6% (inactive).
`C[C@@]1(C2CCCC2)Cc2cc(OCC(=O)O)c(Cl)c(Cl)c2C1=O`: the Potency result in assay [6], in assay [2], in [3], in assay [4], in assay [5] and in assay [7] was “inactive” in each case. Further, in [8], the max response is 33.9% (inactive).
Consider `NC1CONC1=O` (stereo not drawn), for which the Potency result in assay [6], in assay [4], in assay [5] and in assay [7] was “inactive” each time. In assay [8], the max response was 13.9% (inactive). The molecule also came in with a parasite growth, % of DMSO control in [9] of 94.2%.
Turning to `CC[C@@H]1Cc2cc(O)ccc2C2=C1c1ccc(O)cc1C[C@H]2CC`, the Potency result in [6], in assay [2], in assay [3], in [4] and in [5] was “inactive” throughout. In assay [10], the molecule was called inactive. Besides, in assay [11], the max response was -25.6% (inactive). Also, the values for the Potency in assay [8], in [12] and in assay [13] were 3.55 µM (active), 50.1 µM (active) and 70.8 µM (active), respectively.
For the molecule `CC(O)C(O)[C@H]1CNc2nc(N)[nH]c(=O)c2N1` (stereo partly drawn), the Potency entry in [6], in [2], in assay [3], in [4], in assay [5] and in [7] was “inactive” in each case. Moreover, the max response in [8] was 8.13% (inactive).
`CC[n+]1c(/C=C/C=C2/N(C)c3ccccc3C2(C)C)sc2ccccc21`: the Potency result in assay [6], in [2], in assay [3], in assay [4] and in assay [5] was “inactive” each time.
For the molecule `O=c1oc(Cl)c(Cl)c2ccccc12`, the Potency result in assay [6], in assay [2], in assay [4], in assay [5] and in assay [7] was “inactive” in each case. The max response in assay [8] was 31% (inactive).
For `N=C(N)SCCN`, the Potency entry in assay [6], in assay [2], in [3], in assay [4], in [5] and in [7] was “inactive” each time.
For `CCCN(CCc1ccccc1)C1CCc2c(O)cccc2C1` (stereo not drawn), in assay [1], the outcome was inactive. The Potency entry in assay [2], in assay [3], in [4] and in assay [5] was “inactive” in each case.
`O=c1cc(-c2ccccc2F)[nH]c2cc3c(cc12)OCO3`: the Potency entry in [6], in [2], in assay [3], in assay [4], in assay [5] and in assay [7] was “inactive” each time.
Take `CN1CCN(c2nc3cc(C(F)(F)F)ccc3n3cccc23)CC1`: the Potency entry in assay [6], in assay [2], in assay [3], in assay [4], in assay [5] and in assay [7] was “inactive” in each case. The max response in assay [8] was 14.6% (inactive).
